# Hits are enriched below; roughly 4.1% of the tested compounds scored in any of these assays.
# MEKK2 WT-MEK5 – modulators of MEK5 binding to wildtype MEKK2, primary screen, biochemical, multiplex bead flow cytometry, Alexa488-MEK5. Mitogen-activated protein kinase kinase kinase 2 (Homo sapiens), Q9Y2U5. Alexa488-MEK5 binding to MEKK2 WT; actives lie on both sides. binding response (% of control), % at 10 µM. 1.1% of 290,000 active. AID 1531, 2009; in the data active means binding response below about 67% or above about 130%
# MEKK3 PB1 HTS – modulators of MEKK3-MEK5 PB1 binding, primary screen, biochemical, wildtype MEKK3, multiplex bead flow cytometry, Alexa488-MEK5; binding response (% of control), % at 10 µM; Mitogen-activated protein kinase kinase kinase 3 (Homo sapiens), Q99759; bead-based flow cytometry, Alexa488-MEK5 binding to MEKK3; actives lie on both sides; 0 = blocked by unlabeled MEK5, 100 = vehicle; AID 1529, 2009; 1.4% of 290,000 active;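 active means binding response more than 3 SD above or below the average of its plate-row segment, actives on both sides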;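 further: Alexa488 bead fluorescence after subtracting the streptavidin-only scavenger bead signal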
# MEKK2 mut-MEK5 – MEK5 binding signal on mutant MEKK2 PB1, primary screen, biochemical, multiplex bead flow cytometry, Alexa488-MEK5; 0.35% of 290,000 active; percent response, % at 10 µM; Alexa488-MEK5 binding to MEKK2 mutant; in the data active means percent response above about 24%, passing the limit was not always enough
# CHT block – inhibitors of human choline transporter CHT. High affinity choline transporter 1 (Homo sapiens), Q9GZV3. CHT-expressing cells, membrane potential dye, choline response; stronger effect = lower value. B-score at 10 µM. 0.86% of 310,000 active. AID 488975, 2010;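 active means B-score over 3 SD under the library average, and starting fluorescence ratio not unusually high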;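 further: choline stimulus applied at its EC90 after an EC20 pre-addition; B-score computed on integrated fluorescence ratio after choline addition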
# CHT allo act – CHT positive allosteric modulators, primary screen, cell-based, membrane potential dye, choline EC20; High affinity choline transporter 1 (Homo sapiens), Q9GZV3; CHT-expressing cells; stronger effect = higher value; LV-AA mutant CHT in HEK293 cells; B-score at 10 µM; 0.49% of 310,000 active; AID 488977, 2010;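 active means initial fluorescence not abnormally high and integrated response B-score, plate-corrected, over 3 SD above library mean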
# SUMO Mot1 rescue – yeast Mot1-301 growth rescue at high temperature, primary screen, SUMOylation pathway inhibitor project, S. cerevisiae, ATP luminescence, 38.5C. S. cerevisiae Mot1-301 growth rescue; percent above DMSO median, 100 means doubled. growth rescue, % at 18.8 µM. 1% of 320,000 active. AID 2716, 2010;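 active means every valid replicate shows activation above 250% relative to neutral control wells; inactive means the rest, any valid replicate at or below 250%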;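 further: OY570 slx delta 5 strain wells were the positive control but not used for scaling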
# Mot1 SUMO dose – growth restoration of Mot1-301 yeast on galactose, dose response, SUMO pathway inhibitor project, whole organism, S. cerevisiae, ATP luminescence, cherry-picked samples; shares compounds with SUMO Mot1 rescue; AID 493004, 2010; 2,300 tested, under 10 active; growth activity, percent, % at 42 µM; S. cerevisiae Mot1-301 galactose growth, 24 h; -100 = growth of slx-deleted rescue strain;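 active means Signal drops as the depositor expects, and the fitted half-maximal dose is no more than ten times the top valid tested dose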;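 further: more negative values mean stronger growth rescue toward the control strain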
# Numbers without * were called inactive; i = inactive; . = no result given; + = active, no number; [ ] = remark or other dose.
SMILES,MEKK2 WT-MEK5,MEKK3 PB1 HTS,MEKK2 mut-MEK5,CHT block,CHT allo act,SUMO Mot1 rescue,Mot1 SUMO dose
O=C(CN(CC1CCCO1)C(=O)CNS(=O)(=O)c1ccc(F)cc1)NCc1ccccc1 (stereo not drawn),101,102,8,i,i,886*,0
Cc1ccc(CSCCNC(=O)c2ccc(NS(C)(=O)=O)cc2)cc1,104,102,1,i,i,453*,0
Cc1c(C(=O)NC(C)C)oc2c1-c1[nH]ncc1CC2,96,100,0,i,i,+,0
CCN(CC)C(=O)COc1coc(CN2CCN(c3ccccc3)CC2)cc1=O,100,103,-3,i,i,-22,.
O=C(C1=C(O)C(=O)N(CCN2CCOCC2)C1c1ccc([N+](=O)[O-])cc1)c1cccs1 (stereo not drawn),112,108,7,i,i,-13,.
O=C(O)C1CCN(c2ccc(S(=O)(=O)N3CCC(C(=O)O)CC3)cc2[N+](=O)[O-])CC1,106,100,3,i,i,-13,.
COc1cc(-c2nnc(SC(C)C(=O)Nc3c(C)n(C)n(-c4ccccc4)c3=O)o2)cc(OC)c1OC (stereo not drawn),92,86,-5,i,i,5,.
Cc1nc2c(-c3ccc(F)cc3)cnn2c2c1CCC2,90,97,-7,i,i,583*,0
CCOC(=O)C1(CCCc2ccccc2)CCN(S(=O)(=O)N(C)C)CC1,102,101,3,i,i,0,.

# Assay outcomes (PubChem)
